High-throughput results as filed in PubChem BioAssay.
Hits are enriched below; roughly 3.8% of the tested compounds scored in any of these assays.
HT1080 IDH1KD tx = toxicity to HT-1080 IDH1 knockdown cells (counter line). HT-1080 IDH1 knockdown viability, ATP luminescence, 48 h. Potency, µM (top dose mostly 46.1 µM), without a hit: at the highest dose activity, negative = toxicity, usual class: cytotoxic. actives 2% (n = 360,000);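 note: 0% = DMSO wells and -100% = cell-free medium wells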
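Using the IDH1-knockdown HT-1080 line run in the same batch and compound series as the NT line, viability after 48 h at 37 °C was determined by CellTiter-Glo luminescence and expressed as % activity.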
HT1080-NT tox = kills 2HG-producing HT-1080-NT fibrosarcoma cells; HT-1080-NT fibrosarcoma viability, CellTiter-Glo ATP luminescence, 48 h; Potency, µM (top dose mostly 46.1 µM), inactives show top-dose activity, negative = less viability, usual class: cytotoxic; actives 1.6% (n = 360,000);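 note: NT is the 2HG producing partner of a matched IDH1 knockdown line; 0% = DMSO-treated cells and -100% = media-only wells without cells; nearly all actives have a fitted effect of over 55% in size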
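Fibrosarcoma NT cells, 750 per well in 5% FBS RPMI, were exposed to compound for 48 hours. Viability: CellTiter-Glo luminescence.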
ATXN viability = viability counter-screen for ATXN expression inhibitors. S2 cells (HEK-293 line with an ATXN2-luciferase reporter) viability, CellTiter-Fluor protease fluorescence, 24 h. Potency, µM (top dose mostly 56.7 µM), usual class: cytotoxic. actives 0.49% (n = 400,000). AID 651635; note: nearly all actives have a fitted effect of over 40% in size
TGFb inhibitor = blocks TGF-b signaling. Potency, µM (titrated, usually from 46.1 µM), for the others: at the top dose activity, negative = inhibition, usual class: inhibitors. AID 588855. actives 1.2% (n = 410,000). HepG2 CAGA-GFP TGF-b/SMAD3 reporter, GFP fluorescence, 18 h; TGF-beta stimulated, 500 pg/mL final; note: % is set by controls: 0 for no effect and ±100 for the full control effect; nearly all actives have a fitted effect of over 65% in size
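Using HEPG2 CAGA-GFP reporter cells at 1000 cells/well, we pinned test compounds, stimulated with recombinant TGF-beta (500 pg/mL final) and measured total well GFP after 18 h.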
ATXN2 expr inh = inhibitors of ATXN2 expression | HEK-293 ATXN2-luciferase reporter, luminescence, 24 h | actives 0.72% (n = 360,000) | Potency, µM (highest dose often 57 µM), inactives show at the top dose activity change, negative = inhibition, hits mostly inhibitors | AID 1745845; note: % is set by controls: 0 for no effect and ±100 for the full control effect; nearly all actives have a fitted effect of over 55% in size
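ATXN2-luciferase reporter cells (luciferase flanked by upstream and downstream ATXN2 gene portions) were treated 24 h at 37 °C with compounds at up to 57 uM. SteadyGlo luminescence gave expression; GF-AFC fluorescence gave viability.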
HepG2 tox = counter-screen for TGF-b inhibitors: cytotoxicity in HepG2 cells; HepG2 CAGA-GFP viability, ATP luminescence, 18 h; Potency, µM (top dose mostly 46.1 µM), inactives show at the top dose activity change, negative = cytotoxicity, hits mostly cytotoxic; actives 0.76% (n = 410,000); AID 588856
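CellTiter-Glo luminescence gave cytotoxicity after 18 hours at 37 degrees C. The cells were HepG2 CAGA-GFP in 1% FBS DMEM, stimulated with 500 pg/mL TGF-beta after compound addition. %Activity was normalised to no-cell wells (complete cell-killing) and DMSO (no toxicity), and curves were fitted and classified.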
An asterisk follows results filed as active; i = inactive; u = inconclusive; x = not tested or not shown; ! = repeats disagree; [ ] = dose if it differs, or a comment. Calls come from the whole dose curve; as a rule, active = well fitted curve in the direction sought with a large enough effect; inconclusive = small, poorly fitted or top-dose-only effect, or another doubt; inactive = no such curve, though single readings can be large; an effect the other way counts as inactive or inconclusive. Potency is the fitted concentration of half-maximal effect.

SMILES | HT1080 IDH1KD tx | HT1080-NT tox | ATXN viability | TGFb inhibitor | ATXN2 expr inh | HepG2 tox
O=C1NC(=O)C2(Cc3ccccc3N3CCCC32)C(=O)N1c1ccccc1 (stereo not given) | -4% | -5% | i | -1% | -5% | -14%
CCC(=O)O[C@@H]1C=C2CCC3C(CCC4(C)C3CC[C@@H]4OC(=O)CC)C2CC1 (stereo not given in full) | x | x | i | x | 0% | x
CC(C)OCCCNC(=O)c1c(N)n(Cc2cccs2)c2nc3ccccc3nc12 | u | 18µM* | i | 18µM* | u | 22µM*
Cc1cc([N+](=O)[O-])c2ccccc2[n+]1[O-] | 8.2µM* | 6.5µM* | x | 0.5µM* | x | -126%
NCC[C@H](O)C(=O)N[C@@H]1C[C@H](N)[C@@H](O[C@H]2O[C@H](CN)[C@@H](O)[C@H](O)[C@H]2N)[C@H](O[C@@H]2O[C@H](CO)[C@@H](O)[C@H]2O)[C@H]1O | x | x | i | x | x | x
O=C(C1CCN(S(=O)(=O)c2ccc(Br)s2)CC1)N1CCN(c2ccc(F)cc2)CC1 | x | x | u | -2% | 6% | -18%
COc1cc2[nH]c(=O)n(Cc3ccc(C(=O)N4CCN(c5ccc(Cl)cc5)CC4)cc3)c(=O)c2cc1OC | x | x | i | u | -11% | -8%
CCOC(=O)[C@]12Cc3cc(OC)ccc3[C@H]1N(C)C(=O)c1cc(OC)ccc12 | u | u | 14µM* | x | u | x
Cn1c(O)c(/C=N/Nc2ccccc2)c(=O)n(C)c1=O | 7.3µM* | 8.2µM* | i | 4% | -21% | 1%
Cc1ccccc1[N+](=O)[O-] | x | x | i | 2% | -11% | -10%
Cc1cccc(N2CCN(C(=O)C34CC5CC(CC(C5)C3)C4)CC2)c1C | 8% | 9% | i | 0% | -3% | 5%
CCCCCN=C(N)N/N=C/c1c[nH]c2ccc(OC)cc12 | 5.8µM* | 2.9µM* | 18µM* | u | 5.6µM*! | 16µM*
CN1C(=O)NC(=O)/C(=C\C=C\c2ccccc2[N+](=O)[O-])C1=O | 12µM* | u | 28µM* | 11µM* | 32µM* | -19%
CN1C(=O)c2ccccc2Sc2ccc(NC(=O)c3ccc(C(F)(F)F)cc3)cc21 | x | x | u | -1% | u | -5%
O=[N+]([O-])c1ccc(O)c([N+](=O)[O-])c1 | -24% | -19% | i | 26% | 6% | 10%
COc1ccc(NC(=O)CCOc2cc(C)ccc2C)cc1S(=O)(=O)N1CCCCC1 | 0% | -4% | u | -20% | -24% | -22%
CN1CC=C(/C=C/c2ccc(-c3ccccc3)cc2)CC1 | -13% | -17% | u | u | x | 11µM*
CCOC(=O)c1c(C)[nH]c(C)c1S(=O)(=O)NCC(=O)N1CCN(c2cc(Cl)ccc2C)CC1 | x | x | i | u | u | -21%
O=S(=O)(c1ccc(Nc2ccc(-c3ccc4c(c3)OCCO4)nn2)cc1)N1CCCC1 | u | 16µM* | i | -12% | 39% | -15%
COC(=O)[C@@H](c1ccccc1)C1CCCCN1 (stereo not given in full) | 20% | 24% | i | -1% | 2% | 3%
O=c1c2ccccc2sn1-c1ccc(Cl)cc1 | u | u | 18µM* | u | u | -78%
C[C@H]1CNC(=O)c2c(C(=O)Nc3cccc(Cl)c3)ncn21 | -7% | -16% | i | -8% | 5% | 31%
Cc1ccc(-c2nc(N(C)C3CCN(C)CC3)c3ccccc3n2)cc1 | 16µM* | 13µM* | u | u | 20µM* | 13µM*
c1ccc2c(CN3CCCCC3)c[nH]c2c1 | -4% | -1% | i | 0% | -10% | -29%
CCOC(=O)Nc1ccc(NCc2ccc(F)cc2)cc1N | x | x | x | x | -7% | x
SMILES | HT1080 IDH1KD tx | HT1080-NT tox | ATXN viability | TGFb inhibitor | ATXN2 expr inh | HepG2 tox
CC1CCN(C(=O)N2c3ccccc3Sc3ccccc32)CC1 | -5%[9.24 µM] | u | i | u | 70% | -21%
CN(C)c1ccc(/C=C/C=C2/C(=O)NC(=O)N(c3ccccc3)C2=O)cc1 | 6.5µM* | 4.6µM* | x | -13% | u | 4%
COCCCn1c(N)c(C(=O)OCCOC)c2nc3ccccc3nc21 | 15% | 18% | i | -23% | -11% | -3%
COc1ccc(-n2nnnc2C(c2cc3ccccc3o2)N2CCC(n3c(=O)[nH]c4ccccc43)CC2)cc1 (stereo not given) | u | u | 7.9µM* | u | 7.9µM* | -28%
CCCCn1c(=O)c(C(=O)Nc2ncccc2C)c(O)c2ccccc21 | 16µM* | 23µM* | i | 8% | -15% | -18%
COC(=O)C1=C(c2cc3ccccc3s2)C[C@@H]2CC[C@H]1N2C(=O)N1CCCCC1 | 8.2µM* | u | u | u | -32% | -7%
OC(c1cccc(Cl)c1)(c1cccc(Cl)c1)C1CN2CCC1CC2 (stereo not given) | 18µM* | 23µM* | u | u | -2%[11.3 µM] | -109%
CC(C)(C)c1ccc(/C=C2\Oc3cc(OC(=O)N4CCOCC4)ccc3C2=O)cc1 | 18µM* | 21µM* | u | u | -27% | -23%
CCOC(=O)[C@]12Cc3ccc(C)cc3[C@H]1N(C1CCCCC1)C(=O)c1ccccc12 | 5.8µM* | 8.2µM* | 13µM* | x | 11µM* | x
Cc1cccc(C)c1-n1nnnc1C(c1cccs1)N1CCC(n2c(=O)[nH]c3ccccc32)CC1 (stereo not given) | u | -28% | x | u | u | -4%
